# Inconclusive results are not listed. Values without a mark were called inactive. Active and inactive are the calls of the source. The call rests on the fitted dose curve; in most records, active means well fitted curve in the direction sought with a large enough effect; inconclusive means small, poorly fitted or top-dose-only effect, or another doubt; inactive means no such curve, though single readings can be large; an effect the other way counts as inactive or inconclusive.
# Tests used:
# [1] = test system: CRL-7250; assay: Cytotoxic Profiling of Annotated Libraries Using Quantitative High-Throughput Screening (AID 1296008); conditions: Five cell lines viability, CellTiter-Glo ATP luminescence, 48-72 h; max response: stronger effect = lower value; further: nearly all actives have a fitted effect of over 60% in size; further: potency means the concentration at half of the fitted maximal effect
# Method in brief: (§1)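 Cells exposed to compounds for 48 or 72 hr at 37 degrees Celsius. Viability read as ATP-coupled luminescence with CellTiter-Glo after 10 min at room temperature.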
# [2] = test system: HEK293; assay: as above; conditions: Five cell lines viability, CellTiter-Glo ATP luminescence, 48-72 h; max response: stronger effect = lower value
# Method in brief: as §1
# [3] = test system: HaCat; assay: as above; conditions: Five cell lines viability, CellTiter-Glo ATP luminescence, 48-72 h; max response: stronger effect = lower value
# Method in brief: as §1
# [4] = test system: KB-3-1; assay: as above; conditions: Five cell lines viability, CellTiter-Glo ATP luminescence, 48-72 h; max response: stronger effect = lower value
# Method in brief: as §1
# [5] = test system: NIH3T3; assay: as above; conditions: Five cell lines viability, CellTiter-Glo ATP luminescence, 48-72 h; max response: stronger effect = lower value
# Method in brief: as §1
# [6] = test system: MCC-13; assay: qHTS assay to identify novel small-molecules to repurpose for Merkel cell carcinoma treatment (AID 1296009); conditions: MCC and control cell lines, CellTiter-Glo viability, 72 h; series mostly up to 46 µM; further: nearly all actives have a fitted effect of over 60% in size; further: potency means the concentration at half of the fitted maximal effect
# Method in brief: (§2)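 CellTiter-Glo luminescence after 72 hr compound exposure at 37 degree celsius gave cell viability. Libraries NPC and MIPE were run as 8- and 11-point dose responses; RLUs normalized to DMSO (negative) and no-cell (cytotoxicity) controls.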
# [7] = test system: MCC-26; assay: as above; conditions: MCC and control cell lines, CellTiter-Glo viability, 72 h; series mostly up to 46 µM
# Method in brief: as §2
# [8] = test system: MKL-1; assay: as above; conditions: MCC and control cell lines, CellTiter-Glo viability, 72 h; series mostly up to 46 µM
# Method in brief: as §2
# [9] = test system: MKL-2; assay: as above; conditions: MCC and control cell lines, CellTiter-Glo viability, 72 h; series mostly up to 46 µM
# Method in brief: as §2
# [10] = test system: UISO; assay: as above; conditions: MCC and control cell lines, CellTiter-Glo viability, 72 h; series mostly up to 46 µM
# Method in brief: as §2
# [11] = test system: WaGa; assay: as above; conditions: MCC and control cell lines, CellTiter-Glo viability, 72 h; series mostly up to 46 µM
# Method in brief: as §2
# [12] = test system: C33A; assay: Primary qHTS to identify gynecologic anti-cancer compounds using libraries of approved drugs and bioactive compounds (AID 1345084); conditions: Gynecologic cancer cell panel viability, ATPlite luminescence, 48 h; series mostly up to 57.5 µM; further: nearly all actives have a fitted effect of over 55% in size
# Method in brief: (§3)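 Luminescence from the ATPlite ATP-monitoring reagent indicates viable cell number; lower signal means cytotoxicity. Cells received compound 16 h after seeding and were exposed for 48 h across five concentrations.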
# [13] = test system: CASKI; assay: as above; conditions: Gynecologic cancer cell panel viability, ATPlite luminescence, 48 h; series mostly up to 57.5 µM
# Method in brief: as §3
# [14] = test system: Es-2; assay: as above; conditions: Gynecologic cancer cell panel viability, ATPlite luminescence, 48 h; series mostly up to 57.5 µM
# Method in brief: as §3
# [15] = test system: HeLa; assay: as above; conditions: Gynecologic cancer cell panel viability, ATPlite luminescence, 48 h; series mostly up to 57.5 µM
# Method in brief: as §3
# [16] = test system: Hek293T; assay: as above; conditions: Gynecologic cancer cell panel viability, ATPlite luminescence, 48 h, control line for the selectivity index; series mostly up to 57.5 µM
# Method in brief: as §3
# [17] = test system: JEG-3; assay: as above; conditions: Gynecologic cancer cell panel viability, ATPlite luminescence, 48 h; series mostly up to 57.5 µM
# Method in brief: as §3
# On the % scale 0 is the no-effect control and ±100 the full control effect.
structure (smiles),measurement,setting,value
CCC[C@H]1C[C@H](C(=O)N[C@@H]([C@@H]2O[C@@H](SC)[C@@H](O)[C@@H](O)[C@@H]2O)[C@H](C)Cl)N(C)C1,max response,[1],-6.31%
same,max response,[2],-2.02%
same,max response,[3],-10.7%
same,max response,[4],0.31%
same,max response,[5],-6.56%
same,Potency,[6],inactive
same,Potency,[7],inactive
same,Potency,[8],inactive
same,Potency,[9],inactive
same,Potency,[10],inactive
same,Potency,[11],inactive
same,Potency,[12],inactive
same,Potency,[13],inactive
same,Potency,[14],inactive
same,Potency,[15],inactive
same,Potency,[16],inactive
same,Potency,[17],inactive
CC(C=CC(=O)NO)=C[C@@H](C)C(=O)c1ccc(N(C)C)cc1,Potency,[1],5260 nM (active)
same,Potency,[2],1050 nM (active)
same,Potency,[3],2960 nM (active)
same,Potency,[4],1180 nM (active)
same,Potency,[5],1480 nM (active)
same,Potency,[6],8330 nM (active)
same,Potency,[8],1660 nM (active)
same,Potency,[9],166 nM (active)
same,Potency,[10],3320 nM (active)
same,Potency,[11],743 nM (active)
Cc1onc(-c2ccccc2)c1C(=O)N[C@@H]1C(=O)N2[C@@H](C(=O)O)C(C)(C)S[C@@H]12,max response,[1],-3.26%
same,max response,[2],-0.866%
same,max response,[3],-5.57%
same,max response,[4],3.95%
same,max response,[5],-2.28%
same,Potency,[6],inactive
same,Potency,[8],inactive
same,Potency,[10],inactive
same,Potency,[11],inactive
N#CNC(=NCCCCCCOc1ccc(Cl)cc1)Nc1ccncc1,max response,[1],-103%
same,max response,[2],-111%
same,Potency,[3],20.9 nM (active)
same,Potency,[4],3.7 nM (active)
same,Potency,[5],296 nM (active)
same,Potency,[6],37.2 nM (active)
same,Potency,[7],14.8 nM (active)
same,Potency,[8],1.2 nM (active)
same,Potency,[9],inactive
same,Potency,[10],5.9 nM (active)
same,Potency,[11],3.3 nM (active)
COc1ccc2cc([S+]([O-])Cc3ncc(C)c(OC)c3C)nc2c1,outcome,[1],inactive
same,max response,[2],1.45%
same,max response,[3],3.09%
same,outcome,[4],inactive
same,max response,[5],-6.22%
same,Potency,[6],inactive
same,Potency,[7],inactive
same,Potency,[8],inactive
same,Potency,[11],inactive
COc1ccc(Nc2nccc(NCCO)n2)cc1,max response,[1],1.05%
same,max response,[2],-0.619%
same,max response,[3],0.234%
same,max response,[4],-27.2%
same,max response,[5],1.01%
same,Potency,[6],inactive
same,Potency,[7],inactive
same,Potency,[8],inactive
same,Potency,[9],inactive
same,Potency,[10],inactive
same,Potency,[11],inactive
Nc1ccn(C2CO[C@H](CO)O2)c(=O)n1 (some centres undefined),max response,[1],-10.6%
same,max response,[2],-12.3%
same,max response,[3],1.07%
same,max response,[4],6.69%
same,max response,[5],-8.89%
same,Potency,[6],inactive
same,Potency,[7],inactive
same,Potency,[8],inactive
same,Potency,[9],inactive
same,Potency,[10],inactive
same,Potency,[11],inactive
same,Potency,[12],inactive
same,Potency,[13],inactive
same,Potency,[14],inactive
same,Potency,[15],inactive
same,Potency,[16],inactive
same,Potency,[17],inactive
CC(Cc1ccc(O)c(O)c1)(NN)C(=O)O (centres undefined),outcome,[1],inactive
same,max response,[2],-17.2%
same,max response,[3],-11%
same,max response,[4],-1.08%
same,max response,[5],-2.89%
same,Potency,[6],inactive
same,Potency,[7],inactive
same,Potency,[8],inactive
same,Potency,[10],inactive
same,Potency,[11],inactive
C[C@H](NC(=O)C(C#N)=Cc1cccc(Br)n1)c1ccccc1,Potency,[1],5260 nM (active)
same,Potency,[2],4180 nM (active)
same,Potency,[3],10500 nM (active)
same,Potency,[4],4690 nM (active)
same,Potency,[5],9350 nM (active)
same,Potency,[6],inactive
same,Potency,[7],inactive
same,Potency,[8],inactive
same,Potency,[11],inactive
CC(C)C[C@H](NC(=O)CNC(=O)c1cc(Cl)ccc1Cl)B1OC(=O)CC(CC(=O)O)(C(=O)O)O1 (some centres undefined),Potency,[1],1320 nM (active)
same,Potency,[2],469 nM (active)
same,Potency,[3],4180 nM (active)
same,Potency,[4],1050 nM (active)
same,Potency,[5],833 nM (active)
same,Potency,[6],1180 nM (active)
same,Potency,[7],590 nM (active)
same,Potency,[8],743 nM (active)
same,Potency,[9],187 nM (active)
same,Potency,[11],209 nM (active)
COc1ccc(C(C)=O)c(O)c1,max response,[1],-6.37%
same,max response,[2],0.614%
same,max response,[3],-4.96%
same,max response,[4],4.34%
same,max response,[5],2.86%
same,Potency,[6],inactive
same,Potency,[7],inactive
same,Potency,[8],inactive
same,Potency,[9],inactive
same,Potency,[10],inactive
same,Potency,[11],inactive
CC[C@H](CC[C@@H](C)[C@H]1CC[C@H]2[C@@H]3CC=C4C[C@@H](O)CC[C@]4(C)[C@@H]3CC[C@]12C)C(C)C,max response,[1],-0.624%
same,max response,[2],-8.75%
same,max response,[3],4.34%
same,max response,[4],-7.92%
same,max response,[5],4.37%
same,Potency,[6],inactive
same,Potency,[7],inactive
same,Potency,[8],inactive
same,Potency,[9],inactive
same,Potency,[10],inactive
same,Potency,[11],inactive
COc1cccc2c1C(=O)c1c(O)c3c(c(O)c1C2=O)C[C@@](O)(C(=O)CO)C[C@@H]3O[C@H]1C[C@H](N)[C@@H](O)[C@H](C)O1,Potency,[1],1180 nM (active)
same,Potency,[2],132 nM (active)
same,Potency,[3],372 nM (active)
same,Potency,[4],743 nM (active)
same,Potency,[5],235 nM (active)
same,Potency,[6],5900 nM (active)
same,Potency,[7],2350 nM (active)
same,Potency,[8],166 nM (active)
same,Potency,[11],93.5 nM (active)
O=C(O)C=Cc1ccc(Cn2ccnc2)cc1,max response,[1],3.43%
same,max response,[2],-2.77%
same,max response,[3],-0.523%
same,outcome,[4],inactive
same,max response,[5],-0.597%
same,Potency,[6],inactive
same,Potency,[8],inactive
same,Potency,[9],inactive
same,Potency,[10],inactive
same,Potency,[11],inactive
